Drawing on article PMC5700166, this text covers binding signal for ten sequences.

Substitutions are numbered along the chain they refer to.

Assay in all cases: protein-binding microarray (PBM); PBM: ~300 nM protein, 6 mM HEPES pH 7.8, 80 mM KCl, 0.5 mM EDTA, 0.5 mM EGTA, 6% glycerol, 35 ng/ul poly-dIdC, 1% milk, 1 h, room temperature; Ap Aiptasia and Nv Nematostella (sea anemones) / Co Capsaspora / Aq Amphimedon (sponge) / Dm Drosophila / Hu human; RHD is the Rel homology domain; high values mean tight binding
Common to all, as to conditions: dsDNA, one strand shown

Assay [1] has as its target T1, GST-Ap-NF-kB RHD (Exaiptasia pallida (Aiptasia), UniProt A0A913YAJ5 2-422).
T1 sequence: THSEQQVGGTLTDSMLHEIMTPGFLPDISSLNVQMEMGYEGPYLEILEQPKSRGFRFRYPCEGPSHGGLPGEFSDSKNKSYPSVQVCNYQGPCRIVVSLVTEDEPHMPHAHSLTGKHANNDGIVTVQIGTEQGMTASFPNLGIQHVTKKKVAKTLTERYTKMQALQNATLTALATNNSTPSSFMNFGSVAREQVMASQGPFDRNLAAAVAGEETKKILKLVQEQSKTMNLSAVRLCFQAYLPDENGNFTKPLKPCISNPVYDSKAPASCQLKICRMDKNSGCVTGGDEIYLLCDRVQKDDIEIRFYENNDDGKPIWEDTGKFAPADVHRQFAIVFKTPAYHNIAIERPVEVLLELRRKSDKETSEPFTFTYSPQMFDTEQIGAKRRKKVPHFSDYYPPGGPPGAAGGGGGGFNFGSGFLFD

Assay [2] deals with T2, GST-Nv-NF-kB (Cys allele) (Nematostella vectensis, UniProt E5G601 2-411).
T2 sequence: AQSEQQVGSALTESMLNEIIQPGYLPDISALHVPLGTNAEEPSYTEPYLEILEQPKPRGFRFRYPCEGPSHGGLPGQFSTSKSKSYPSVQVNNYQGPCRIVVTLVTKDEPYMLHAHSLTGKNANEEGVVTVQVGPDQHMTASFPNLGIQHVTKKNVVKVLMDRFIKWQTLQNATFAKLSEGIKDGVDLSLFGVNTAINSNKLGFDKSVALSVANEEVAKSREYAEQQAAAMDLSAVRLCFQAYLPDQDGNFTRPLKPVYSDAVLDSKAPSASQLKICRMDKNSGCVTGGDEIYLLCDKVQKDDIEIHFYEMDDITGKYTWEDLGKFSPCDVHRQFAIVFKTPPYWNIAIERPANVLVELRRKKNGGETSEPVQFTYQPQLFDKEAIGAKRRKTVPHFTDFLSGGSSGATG

For assay [3], the target named is T3, GST-Nv-NF-kB (Ser allele) (Nematostella vectensis, UniProt A7UNT2 2-411).
T3 sequence: T2 sequence with Q21R, C66S, S207N, E215Q, V217A, E225K, A268E, D399E

The target of assay [4] is T4, GST-Co-NF-kB (Capsaspora owczarzaki, UniProt F1ARL5 200-546).
T4 sequence: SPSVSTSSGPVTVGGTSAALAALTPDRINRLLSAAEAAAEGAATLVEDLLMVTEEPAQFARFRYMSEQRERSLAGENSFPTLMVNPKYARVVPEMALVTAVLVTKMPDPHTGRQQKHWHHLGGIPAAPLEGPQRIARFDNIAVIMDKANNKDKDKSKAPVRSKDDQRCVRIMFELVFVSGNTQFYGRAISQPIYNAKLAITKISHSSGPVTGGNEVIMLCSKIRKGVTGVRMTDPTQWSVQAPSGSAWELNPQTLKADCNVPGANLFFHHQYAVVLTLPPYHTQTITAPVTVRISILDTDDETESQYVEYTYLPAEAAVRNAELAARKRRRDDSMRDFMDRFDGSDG

In assay [5] the target is T5, GST-Dm-Relish (Drosophila melanogaster, UniProt Q94527 99-473).
T5 sequence: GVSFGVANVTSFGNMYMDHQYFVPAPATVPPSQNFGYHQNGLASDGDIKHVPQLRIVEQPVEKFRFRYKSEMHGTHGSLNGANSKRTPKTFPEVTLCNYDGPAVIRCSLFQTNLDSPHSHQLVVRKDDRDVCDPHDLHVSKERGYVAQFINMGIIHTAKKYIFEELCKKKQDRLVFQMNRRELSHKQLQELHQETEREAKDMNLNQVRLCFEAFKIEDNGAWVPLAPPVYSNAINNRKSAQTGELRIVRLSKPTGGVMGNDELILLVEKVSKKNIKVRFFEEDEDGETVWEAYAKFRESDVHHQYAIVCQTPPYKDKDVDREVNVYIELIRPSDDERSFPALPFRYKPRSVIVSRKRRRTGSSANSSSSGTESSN

Assay [6] concerns the target T6, GST-Aq-NF-kB (Amphimedon queenslandica, UniProt A9Y5G7 2-389).
T6 sequence: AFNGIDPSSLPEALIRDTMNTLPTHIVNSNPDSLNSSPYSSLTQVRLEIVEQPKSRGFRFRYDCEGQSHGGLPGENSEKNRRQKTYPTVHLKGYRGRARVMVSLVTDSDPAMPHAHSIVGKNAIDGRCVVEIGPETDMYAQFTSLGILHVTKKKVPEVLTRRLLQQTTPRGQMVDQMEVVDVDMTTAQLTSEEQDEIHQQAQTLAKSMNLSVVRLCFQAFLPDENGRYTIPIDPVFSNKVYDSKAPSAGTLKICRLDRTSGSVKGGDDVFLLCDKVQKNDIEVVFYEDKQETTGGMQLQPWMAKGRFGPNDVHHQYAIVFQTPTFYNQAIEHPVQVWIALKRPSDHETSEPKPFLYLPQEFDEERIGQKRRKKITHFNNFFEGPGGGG

Assay [7] deals with GST-Hu-p50 (Homo sapiens, UniProt P19838 7-356).
GST-Hu-p50, sequence (P19838 7-356): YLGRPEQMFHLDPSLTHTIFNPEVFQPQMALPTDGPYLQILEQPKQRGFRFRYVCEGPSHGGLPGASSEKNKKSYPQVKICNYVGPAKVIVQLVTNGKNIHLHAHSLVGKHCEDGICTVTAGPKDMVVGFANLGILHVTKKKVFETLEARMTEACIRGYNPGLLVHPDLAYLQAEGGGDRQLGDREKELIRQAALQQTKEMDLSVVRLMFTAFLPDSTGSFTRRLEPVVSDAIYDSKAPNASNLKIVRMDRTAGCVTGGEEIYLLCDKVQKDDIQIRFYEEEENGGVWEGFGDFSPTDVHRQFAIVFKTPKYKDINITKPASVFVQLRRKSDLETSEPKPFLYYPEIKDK

Turning to “CCGATTAACATCAGGGGGGTAAATGATGTTAATCGGGTCTTGATTCGCTTGACGCTGCTG”, the binding signal in assay [1] came out at 4.89 z-score; in assay [2], 4.22 z-score; in assay [3], 4.83 z-score; in assay [4], 7.69 z-score; in assay [5], 4.17 z-score; in assay [6], 4.53 z-score. In assay [7], this sequence displayed a binding signal of 4.35 z-score.
Consider “CCGATTAACATCAGATTTACCCCTGATGTTAATCGGGTCTTGATTCGCTTGACGCTGCTG”, for which the binding signal in assay [1] worked out at 3.07 z-score; in assay [2] it was 2.72 z-score; in assay [3], 3.18 z-score; in assay [4], 6.39 z-score; in assay [5] it was 2.13 z-score; in assay [6], 3.62 z-score. This sequence came in with a binding signal in assay [7] of 3.46 z-score.
In the case of “CCGATTAACATCAGGGGAACAACTGATGTTAATCGGGTCTTGATTCGCTTGACGCTGCTG”, the binding signal in assay [1] was 5.15 z-score; in assay [2], 4.83 z-score; in assay [3] it was 5.57 z-score; in assay [4], 5.75 z-score; in assay [5] it was 8.64 z-score; in assay [6], 5.43 z-score. The binding signal in assay [7] stood at 3.48 z-score.
Consider “CCGATTAACATCACGGGAATACCTGATGTTAATCGGGTCTTGATTCGCTTGACGCTGCTG”, for which the binding signal in assay [1] worked out at 4.13 z-score; in assay [2], 3.29 z-score; in assay [3], 2.87 z-score; in assay [4], 3.47 z-score; in assay [5], 6.3 z-score; in assay [6], 5.81 z-score. The sequence further had a binding signal in assay [7] of 1.75 z-score.
For the sequence “CCGATTAACATCAGGGGGAGGTATGATGTTAATCGGGTCTTGATTCGCTTGACGCTGCTG”, the binding signal was determined as 4.66 z-score in assay [1]; 4.16 z-score in assay [2]; 5.35 z-score in assay [3]; 6.26 z-score in assay [4]; 2.41 z-score in assay [5]; 3.87 z-score in assay [6]. This sequence had a binding signal in assay [7] of 4.35 z-score.
For “CCGATTAACATCAGGGGGTTGACTGATGTTAATCGGGTCTTGATTCGCTTGACGCTGCTG”, the binding signal amounted to 4.64 z-score in assay [1]; 3.2 z-score in assay [2]; 3.62 z-score in assay [3]; 1.93 z-score in assay [4]; 4.51 z-score in assay [5]; 3.95 z-score in assay [6]. In addition, in assay [7], the binding signal is 4.25 z-score.
As for “CCGATTAACATCAAGATTCCCCTTGATGTTAATCGGGTCTTGATTCGCTTGACGCTGCTG”, the binding signal in assay [1] amounted to 7.59 z-score; in assay [2], 10 z-score; in assay [3], 10.8 z-score; in assay [4] it was 5.46 z-score; in assay [5] it was 6.62 z-score; in assay [6] it was 6.39 z-score. In assay [7], this sequence returned a binding signal of 7.18 z-score.
Consider “CCGATTAACATCACCGTTCCCCCTGATGTTAATCGGGTCTTGATTCGCTTGACGCTGCTG”, for which the binding signal in assay [1] amounted to 6.48 z-score; in assay [2] it was 5.21 z-score; in assay [3], 6.93 z-score; in assay [4] it was 6.76 z-score; in assay [5], 2.76 z-score; in assay [6], 4.51 z-score. Moreover, the binding signal in assay [7] was determined as 5.25 z-score.
Take “CCGATTAACATCACTGGATTCCCTGATGTTAATCGGGTCTTGATTCGCTTGACGCTGCTG”: the binding signal came to 3.07 z-score in assay [1]; 2.76 z-score in assay [2]; 3.56 z-score in assay [3]; 2.61 z-score in assay [4]; 4.48 z-score in assay [5]; 2.82 z-score in assay [6]. In addition, the binding signal in assay [7] was found to be 1.36 z-score.
For “CCGATTAACATCAATTCCCCAGGTGATGTTAATCGGGTCTTGATTCGCTTGACGCTGCTG”, the binding signal in assay [1] amounted to 5.33 z-score; in assay [2], 5.44 z-score; in assay [3], 6.65 z-score; in assay [4], 6.18 z-score; in assay [5] it was 2.37 z-score; in assay [6], 3.8 z-score. In addition, the binding signal in assay [7] is 4.94 z-score.
